HT1080NT lethal: kills 2HG-producing HT-1080-NT fibrosarcoma cells; hit rate 1.6% among 360,000; Potency, µM (series often up to 46.1 µM), actives largely listed as cytotoxic; HT-1080-NT fibrosarcoma viability, CellTiter-Glo ATP luminescence, 48 h;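 further: NT is the 2HG producing partner of a matched IDH1 knockdown line; nearly all actives have a fitted effect of over 55% in size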
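Fibrosarcoma NT cells, 750 per well in 5% FBS RPMI, were exposed to compound for 48 hours. Viability: CellTiter-Glo luminescence.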
HT1080 IDH1KD tx: kills HT-1080 cells with IDH1 knockdown; HT-1080 IDH1 knockdown viability, ATP luminescence, 48 h; Potency, µM (series often up to 46.1 µM), most hits filed as cytotoxic; hit rate 2% among 360,000
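HT-1080-IDH1KD cells (IDH1 knocked down), 750/well in RPMI with 5% FBS, treated with compound 48 h at 37 degrees C. Viability by CellTiter-Glo luminescence, normalised to DMSO and no-cell wells; concentration-response curves classed.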
KB-3-1 cytotox: kills parental KB-3-1 adenocarcinoma cells. KB-3-1 viability, CellTiter-Glo ATP luminescence, 72 h. Potency, µM (titrated, usually from 46.1 µM), usual class: cytotoxic. hit rate 1.4% among 400,000; further: nearly all actives have a fitted effect of over 60% in size
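KB-3-1 cells, DMEM (no phenol red) + 10% FBS; compound by pin transfer, 72 h, 37 °C. Readout: CellTiter-Glo luminescence after 10 min. Data normalized, curve-fitted.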
KB-V1 MDR tox: kills drug-selected multidrug resistant KB-V1 cells | Potency, µM (series often up to 46.1 µM), most hits filed as cytotoxic | hit rate 3.4% among 400,000 | KB-V1 MDR cells viability, CellTiter-Glo, 72 h | AID 1347076; further: nearly all actives have a fitted effect of over 60% in size
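Cytotoxicity via CellTiter-Glo luminescence after 72 h compound exposure at 37 degrees C. Cells: drug-selected KB-V1 line, DMEM phenol-red free plus 10% FBS. Compounds tested at multiple concentrations; normalized data fitted to concentration-effect curves.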
Hits are given with their value; n = inactive; u = inconclusive; x = not tested or not shown. Shown are actives, neighbours in structure and some others; about 5.7% of the full set was active somewhere. The call rests on the fitted dose curve; in most records, active means well fitted curve in the direction sought with a large enough effect; inconclusive means small, poorly fitted or top-dose-only effect, or another doubt; inactive means no such curve, though single readings can be large; an effect the other way counts as inactive or inconclusive.

SMILES	HT1080NT lethal	HT1080 IDH1KD tx	KB-3-1 cytotox	KB-V1 MDR tox
COCCN1C2=C(C(=O)CC(C)(C)C2)C(c2ccc(OC)c(OC)c2)C2=C1CC(C)(C)CC2=O	n	n	n	n
Cc1ccc(CCNC(=O)c2c[nH]c3ccc(S(=O)(=O)Nc4cccc(C(F)(F)F)c4)cc3c2=O)cc1	x	x	13µM	n
O=[N+]([O-])c1cc(/C=N/n2cnnc2)ccc1N1CCCC1	n	n	n	2.59µM
Cc1cccc(C(=O)Nc2nc3nc(-c4ccccc4)cc(=O)n3[nH]2)c1	x	x	n	n
COCCn1c(-c2ccccc2)cnc1SCC(=O)Nc1cccc2ccccc12	n	n	n	5.2µM
CC(C)OC(=O)c1cccc(NC(=O)c2ccccc2)c1	n	n	n	12µM
O=C(CN1CCN(C(=O)c2ccc(OCc3cn4ccccc4n3)cc2)CC1)Nc1cccc(F)c1	7.3µM	n	n	n
NS(=O)(=O)c1ccc(N=Nc2ccc(O)c3ncccc23)cc1	u	23µM	u	n
COc1ccc(S(=O)(=O)N2CCOCC2)cc1NC(=O)CN1CCC(Cc2ccccc2)CC1	n	n	n	12µM
COc1ccc(N(CC(=O)Nc2cc(C)on2)S(=O)(=O)c2cc(C)ccc2C)cc1	u	u	u	5.8µM
Nc1ncnc2c1ncn2C1O[C@H](CO)[C@@H](O)[C@@H]1O (stereo partly drawn)	n	n	n	n
COc1cccc(Cn2c(-c3nonc3N)nc3ccccc32)c1	2.6µM	2.1µM	2.9µM	12µM
O=C(Nc1nc2n(n1)C(c1ccccc1)C=C(c1ccccc1)N2)c1ccccc1 (stereo not drawn)	x	x	n	n
Cc1ccc(C(=O)Nc2cccc3[nH]c(C(F)(F)F)nc23)cc1	u	n	16µM	18µM
COC(=O)c1ccc(/C=N\N2CCN(Cc3ccc(C)cc3)CC2)cc1	n	n	n	8.2µM
COc1cccc(NC(=O)CSc2nc(-c3ccccc3Cl)nc3c2Cc2c(CO)cnc(C)c2O3)c1	x	x	u	n
Cc1ccc(CNC(=O)c2sc3nc4n(c(=O)c3c2C)CCCC4)cc1	x	x	n	n
Cc1nn(C)c2c1c(C(F)(F)F)cc(=O)n2CC(=O)N1CCCCC1	x	x	n	n
CCOC(=O)c1c(C)c(-c2ccccc2)n(CC(=O)Nc2cc(C)cc(C)c2)c1C	x	x	n	n
OC(CNCC1(N2CCCCC2)CCCCC1)COc1ccc(Cl)cc1Cl (stereo not drawn)	u	18µM	n	u
Cc1ccc2[nH]c3nc(N/N=C/c4cccc(O)c4)nnc3c2c1	n	u	n	n
Cc1cccc2c(=O)cc(CSc3ccccc3NC(=O)C(C)(C)C)[nH]c12	x	x	n	n
COc1ccc(CCN(Cc2cccs2)S(=O)(=O)c2ccc(-n3cnnn3)c(OC)c2)cc1OC	u	n	n	2.59µM
COc1cc(NC(=O)N2CCN(c3cc(-c4noc(C)n4)ccc3C)CC2)cc(OC)c1OC	x	x	n	n
Cc1sc2ncnc(SCC(=O)N3CCC(c4noc5ccc(F)cc45)CC3)c2c1C	n	n	n	10.3µM
SMILES	HT1080NT lethal	HT1080 IDH1KD tx	KB-3-1 cytotox	KB-V1 MDR tox
Cc1ccc(C(=O)c2nc(C(=O)NCCO)nc3ccccc23)cc1	n	n	n	n
CCn1c(SCC(=O)N/N=C/C=C\c2ccccc2[N+](=O)[O-])nc2ccccc21	n	n	u	7.3µM
CSc1nc(Nc2ccc(C)cc2)c(C#N)c(-c2ccccc2)n1	x	x	n	n
COc1ccc(CCN2C(=O)c3oc4cc(C)cc(C)c4c(=O)c3C2c2ccc(F)cc2)cc1OC (stereo not drawn)	x	x	n	n
CCC1=Nc2cc(C(=O)NC(C)c3ccccc3)ccc2Sc2ccc(Cl)cc21 (stereo not drawn)	x	x	n	n
COc1ccc(Cl)cc1Nc1nc2ccc(C(=O)c3ccccc3)cc2n2cnnc12	x	x	n	n
O=C(Nc1ccc(Nc2ccccc2)cc1)c1cc([N+](=O)[O-])ccc1Cl	u	18µM	n	n
Cc1cccc(Nc2nnc(SCC(=O)Nc3ccccc3[N+](=O)[O-])s2)c1	n	n	n	21µM
Cc1cccc(C(=O)Nc2cccc(NC(=O)c3ccccc3)c2)c1	n	n	n	n
COCCNc1nc(Nc2ccc(C)cc2C)c2sccc2n1	u	u	5.2µM	5.2µM
O=C(NCC(c1cccnc1)N1CCc2ccccc21)c1cccc(F)c1 (stereo not drawn)	x	x	n	n
O=C(Nc1ccc2c(c1)OCO2)c1ccc(NC2CC2)c([N+](=O)[O-])c1	u	n	u	15µM
CC(=O)Nc1nc(-c2ccc3c(c2)CC(C)N3C(=O)C2CC2)c(C)s1 (stereo not drawn)	u	n	n	n
Cc1ccc2c(NCc3ccco3)nc(NC(C)C)nc2c1	25.9µM	18.4µM	n	u
CCOC(=O)[C@H]1[C@H]2COc3ccc(Cl)cc3[C@@H]2N2C(=O)c3cc(F)c(F)cc3NC(=O)[C@@]12C	n	u	23µM	u
CCc1ccc(N2C(=O)N(CC(=O)C(C)(C)C)c3ccccc3S2(=O)=O)cc1	x	x	n	n
COC(=O)CC1(C(=O)OC)Oc2ccc(Br)cc2C(=O)N1c1cc(Cl)cc(Cl)c1 (stereo not drawn)	u	n	n	u
CC(C)Cn1c([N+](=O)[O-])nc2c1c(=O)[nH]c(=O)n2C	13µM	16µM	u	u

Screening data deposited in PubChem by National Center for Advancing Translational Sciences (NCATS).
